Compound activity from PubChem BioAssay.
BLM inh = qHTS Assay for Inhibitors of Bloom's syndrome helicase (BLM); RecQ-like DNA helicase BLM (Homo sapiens), P54132; recombinant BLM DNA unwinding, fluorescence dequenching; Potency, µM (highest dose often 56.1 µM), most hits filed as inhibitors; 350,000 tested, 0.2% active; AID 2528, 2010; also: nearly all actives have a fitted effect of over 35% in size
Target sequence (P54132 whole entry, looked up): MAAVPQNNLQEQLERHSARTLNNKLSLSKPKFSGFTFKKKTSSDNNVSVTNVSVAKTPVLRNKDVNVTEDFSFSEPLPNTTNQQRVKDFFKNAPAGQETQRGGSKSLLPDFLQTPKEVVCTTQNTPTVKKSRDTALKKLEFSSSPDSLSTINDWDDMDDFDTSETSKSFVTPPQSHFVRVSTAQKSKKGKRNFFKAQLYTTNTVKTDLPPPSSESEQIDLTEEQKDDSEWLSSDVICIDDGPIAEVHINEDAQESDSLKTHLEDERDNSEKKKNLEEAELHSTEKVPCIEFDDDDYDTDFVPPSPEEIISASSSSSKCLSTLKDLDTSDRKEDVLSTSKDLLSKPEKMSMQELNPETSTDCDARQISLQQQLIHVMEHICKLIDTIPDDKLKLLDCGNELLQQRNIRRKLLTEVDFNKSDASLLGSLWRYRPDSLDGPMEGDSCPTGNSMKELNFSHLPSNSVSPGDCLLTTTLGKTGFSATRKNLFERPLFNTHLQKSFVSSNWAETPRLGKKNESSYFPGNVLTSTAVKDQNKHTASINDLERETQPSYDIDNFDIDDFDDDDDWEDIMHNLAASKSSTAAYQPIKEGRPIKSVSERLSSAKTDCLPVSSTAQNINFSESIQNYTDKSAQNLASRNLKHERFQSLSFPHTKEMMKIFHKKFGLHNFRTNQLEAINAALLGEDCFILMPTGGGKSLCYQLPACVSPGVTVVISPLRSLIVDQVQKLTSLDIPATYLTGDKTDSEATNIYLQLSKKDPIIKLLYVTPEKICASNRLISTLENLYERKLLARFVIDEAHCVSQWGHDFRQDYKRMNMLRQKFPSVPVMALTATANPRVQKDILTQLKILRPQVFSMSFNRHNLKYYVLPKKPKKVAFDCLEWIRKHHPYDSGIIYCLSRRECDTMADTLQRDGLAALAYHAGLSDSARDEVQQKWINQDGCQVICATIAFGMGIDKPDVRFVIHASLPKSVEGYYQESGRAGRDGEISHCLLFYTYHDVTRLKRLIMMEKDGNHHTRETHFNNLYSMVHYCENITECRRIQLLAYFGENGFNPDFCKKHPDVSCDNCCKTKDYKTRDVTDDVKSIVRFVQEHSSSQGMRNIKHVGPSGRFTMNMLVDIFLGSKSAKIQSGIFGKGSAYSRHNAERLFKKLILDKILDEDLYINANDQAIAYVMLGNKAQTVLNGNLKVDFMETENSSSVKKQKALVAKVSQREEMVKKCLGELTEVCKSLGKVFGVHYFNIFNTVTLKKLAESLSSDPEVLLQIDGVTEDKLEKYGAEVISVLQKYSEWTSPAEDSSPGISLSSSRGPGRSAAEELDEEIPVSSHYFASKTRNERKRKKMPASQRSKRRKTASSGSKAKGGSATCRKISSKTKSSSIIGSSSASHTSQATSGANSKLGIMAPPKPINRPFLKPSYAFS
Tb PGK inh = qHTS Assay to Find Inhibitors of Phosphoglycerate Kinase; Phosphoglycerate kinase, glycosomal (Trypanosoma brucei brucei), P07378; PGK/GAPDH coupled, Kinase-Glo luminescence, 60 min; Potency, µM (series often up to 57.5 µM), usual class: inhibitors; 380,000 tested, 0.043% active; AID 602233, 2012; also: nearly all actives have a fitted effect of over 60% in size
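Luminescent ATP detection (Kinase-Glo Plus) follows a 60-minute room-temperature incubation, with wells lacking PGK as controls. Buffer: 100 mM TEA (pH 7.6), 5 mM MgCl2, 0.01% Tween-20. Coupling enzyme GAPDH (100 nM final) supplies unstable 1,3-BPG in-well.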
RECQ1 inh-1 = qHTS Assay for Inhibitors of RecQ-Like Dna Helicase 1 (RECQ1); Potency, µM (series often up to 57.3 µM), hits mostly inhibitors; 240,000 tested, 0.54% active; RECQ1 DNA unwinding, red fluorescence kinetic read; also: nearly all actives have a fitted effect of over 30% in size
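50 nM RECQ1T1 preincubated 15 min with compound in Tris pH 8.0 buffer with MgCl2, DTT, Tween-20 and 2.5 ug/ml poly(dI-dC); started with 200 nM TAMRA/BHQ-2 forked duplex and 2 mM ATP. Unwinding read as fluorescence (525/598 nm), two reads 2 h apart.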
APEX1 inh = qHTS Assay for Inhibitors of the Human Apurinic/apyrimidinic Endonuclease 1 (APE1); 350,000 tested, 0.35% active; AID 2517, 2012; DNA repair nuclease/redox regulator APEX1 (Homo sapiens), P27695; recombinant APE1, TAMRA/BHQ-2 abasic DNA cleavage fluorescence; Potency, µM (doses to about 65.8 µM), most hits filed as inhibitors; also: nearly all actives have a fitted effect of over 55% in size
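Readout is kinetic fluorescence (ex 525, em 598 nm) from cleavage of 50 nM TAMRA/BHQ-2 THF abasic duplex by 0.75 nM APE1, compound added 15 min beforehand at RT.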
FEN1 inhibitor = qHTS Assay for the Inhibitors of Human Flap endonuclease 1 (FEN1); Potency, µM (series often up to 114 µM), most hits filed as inhibitors; AID 588795, 2011; Recombinant FEN1 flap cleavage, fluorescence, 15 min; 390,000 tested, 0.35% active; also: nearly all actives have a fitted effect of over 65% in size
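FEN1 at 10 nM, compound pretreatment for 15 min (room temperature), 50 nM final substrate to initiate; endpoint reads at 0 and 15 min; DMSO-only plates used as vehicle background.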
RECQ1 inh conf = Confirmation qHTS Assay for Inhibitors of RecQ-Like Dna Helicase 1 (RECQ1) | RECQ1 helicase DNA unwinding, fluorescence | shares compounds with RECQ1 inh-1 | Potency, µM (highest dose often 229 µM), actives largely listed as inhibitors | 610 tested, 28% active | AID 2708, 2010; also: nearly all actives have a fitted effect of over 45% in size
RECQ1 ADP FP = Counterscreen for RECQ1 Inhibitors: ADP Fluorescence Polarization Displacement Assay. 530 tested, 27% active. Potency, µM (top dose mostly 228 µM), hits mostly inhibitors. shares compounds with RECQ1 inh-1. ADP fluorescence polarization displacement counterscreen. AID 2711, 2010; also: nearly all actives have a fitted effect of over 45% in size
RECQ1 inh-2 = Confirmation qHTS Assay for Inhibitors of RecQ-Like Dna Helicase 1 (RECQ1) - Round 2 Cherry Picks; 1,100 tested, 15% active; AID 504841, 2011; shares compounds with RECQ1 inh-1; recombinant RECQ1 DNA unwinding, red fluorescence; Potency, µM (doses to about 119 µM), most hits filed as inhibitors; also: nearly all actives have a fitted effect of over 50% in size
A number is an active result; – = inactive; ? = inconclusive; · = no result shown; [ ] = another dose, or the depositor's remark. An excerpt weighted towards active compounds, which were near 0.74% of everything screened. Calls follow the shape of the dose curve; as a rule, active = well fitted curve in the direction sought with a large enough effect; inconclusive = small, poorly fitted or top-dose-only effect, or another doubt; inactive = no such curve, though single readings can be large; an effect the other way counts as inactive or inconclusive.

SMILES	BLM inh	Tb PGK inh	RECQ1 inh-1	APEX1 inh	FEN1 inhibitor	RECQ1 inh-2	others
Cc1cc(C)cc(SCc2noc(C(=O)NCC3CCCO3)c2C(=O)O)c1 (stereo not given)	–	–	–	–	–	·	RECQ1 inh conf=–;RECQ1 ADP FP=?
CCCCn1c(CCC(=O)O)nc2cc(S(=O)(=O)N(CC)CC)ccc21	–	–	–	–	–	·	RECQ1 inh conf=89µM;RECQ1 ADP FP=–
CC(C)=C(C#N)c1nc2ccccc2s1	–	–[11.5 µM]	10µM	–	–	–
Cc1ccc(S(=O)(=O)Nc2ccc3c(c2)C(=O)N([C@H](C)CO)C[C@H](C)[C@@H](CN(C)C(=O)Nc2ccc4c(c2)OCO4)O3)cc1	·	–	·	–	–	·
O=C1NC2(CCCC2)N=C1c1ccc(Cl)cc1	–	–	–	–	–	·
Nc1cc(=O)[nH]c(SCC(=O)Nc2cccc(Cl)c2)n1	–	–	–	–	–	·
Cc1ccc(S(=O)(=O)N2CCCCC2)cc1NC(=O)Cn1ccc(C(F)(F)F)n1	–	–	39.8µM	–	–	–
Cc1cc2nc(C)c(Cl)c(=O)n2[nH]1	–	–	?	–	–	–
Cc1ccc(N2C(=O)/C(=C/c3cccnc3)SC2=S)cc1	–	–	–	–	–	·
COc1cc2cc3c4c(cc(OC)c(OC)c4c2cc1OC)CCN3C	3.98µM	·	11.2µM	?	·	·	RECQ1 inh conf=?;RECQ1 ADP FP=–
COc1cc(C(=O)Nc2ccc3nc(SCc4ccccc4)sc3c2)cc(OC)c1OC	–	–	·	·	–	·
CC(CNC(=O)c1ccc(-c2ccccc2)cc1)CN(C)C (stereo not given)	–	–	–	–	–	·
C=CCOc1ccccc1/C=c1\sc2nc(=O)c(C)nn2c1=O	–	–	?	?	–	?
COc1cccc(=O)c2c(C)n(-c3cc(C)cc(C)c3)c(C)c12	–	–	–	–	–	·
COc1cccc(=O)c2c(C)n(C)c(C)c12	–	–	?	–	–	–
COc1ccc(OC)c(CN2CCN(C(=O)c3cccc(S(=O)(=O)Nc4ccccc4OC)c3)CC2)c1	·	–	·	–	–	·
COc1ccc([C@H]2C[C@@H](n3cc(COC(=O)c4ccccc4)nn3)[C@H](O)CN2Cc2cccs2)cc1	·	–	·	·	·	·
CC(=O)Nc1ccc2c(c1)C(C)(C)C(C)N2C (stereo not given)	–	–	35.5µM	?	–	79.4µM
O=C(NCc1ccc(N2CCCC2=O)cc1)NC1CCCCC1	–	–	–	–	–	·
CC1CCCC(C(=O)O)N1C(=O)CCSSCCC(=O)N1C(C)CCCC1C(=O)O (stereo not given)	–	–	–	–	–	·	RECQ1 inh conf=–;RECQ1 ADP FP=–
CC(=O)c1cccc(N(C(=O)c2cnccn2)C(C(=O)NCc2ccccc2)c2ccco2)c1 (stereo not given)	–	–	39.8µM	–	–	–
CCc1nnc(NS(=O)(=O)c2ccc(NC(=S)NC(=O)/C=C/c3ccc(C(C)C)cc3)cc2)s1	–	·	?	–	?	?
Cc1ccc(N/C(N)=N/c2nc(CSc3ccccn3)cc(=O)[nH]2)c(C)c1	–	–	–	–	–	·
COC(=O)c1ccc(S(=O)(=O)N2CCCCCC2)cc1	–	–	–	–	–	·
CCc1nnc(NC(=O)C2(C)COC(c3ccccc3)OC2)s1 (stereo not given)	–	–	–	–	–	·
SMILES	BLM inh	Tb PGK inh	RECQ1 inh-1	APEX1 inh	FEN1 inhibitor	RECQ1 inh-2	others
COC(=O)c1cc2ccsc2n1Cc1nc(-c2ccc(OC)cc2)oc1C	–	–	31.6µM	–	–	–
CC(C)N1CCc2c(sc(NC(=O)c3cc4cc([N+](=O)[O-])ccc4s3)c2C(N)=O)C1	?	–	–	–	?	·
Cc1ccc(S(=O)(=O)N(C)C)cc1NC(=O)COC(=O)Cc1n[nH]c(=O)c2ccccc12	–	–	·	–	–	·
S=C(NCc1ccco1)Nc1ccc(Oc2ccc(Cl)cc2)cc1	–	–	?	–	–	–
Cc1ccc(/C=C2\SC(=S)N(Cc3ccccc3)C2=O)o1	–	–	17.8µM	–	–	·	RECQ1 inh conf=?;RECQ1 ADP FP=–
COc1cc(/C=N/Nc2ccc(S(N)(=O)=O)cc2[N+](=O)[O-])cc(OC)c1O	–	–	–	?	–	·
O=C(O)c1ccc(-n2c(/C=C/c3ccccc3)nc3ccccc3c2=O)cc1	–	–	·	–	–	·
CC(C)COc1ccc(CNC(=S)NCc2ccccc2)cc1	–	–	–	–	?	·
Cc1cccn2c(=O)c3cc(C(=O)NC4CCCC4)c(=N)n(CCc4ccccc4)c3nc12	–	–	·	–	–	·
COc1cc2cc3c(N)c(C(=O)NCc4ccco4)sc3nc2cc1OC	–	–	?	?	?	?
CCc1ccc(N(C(=O)CCC(=O)Nc2cc(C)on2)C(C(=O)NC2CCCC2)c2ccco2)cc1 (stereo not given)	–	–	–	–	–	·
Cc1cccc(CNC(=O)C2CCC(CNS(=O)(=O)c3ccc4c(c3)CCCC(=O)N4)CC2)c1 (stereo not given)	–	–	·	·	–	·
CCc1ccc2nc(N=C(N)N)nc(C)c2c1	–	–	–	–	?	·
CCN(CC)c1ccc(/C=N/OCC(=O)Nc2cccc(C)c2)cc1	–	–	?	–	–	56µM
CCCCCn1c(C)c2c(OCC)cccc(=O)c2c1C	–	–	32µM	–	–	–
O=C(O)CCCCCNC(=O)CCn1cnc2ccccc2c1=O	–	–	–	–	–	·	RECQ1 inh conf=–;RECQ1 ADP FP=–
Cc1ccc(-c2nn(-c3cccc(F)c3)cc2CN2CCN(c3ccccn3)CC2)o1	–	–	?	–	?	?
CCN1CCN(C(=O)c2sc3ncnc(N4CCc5ccccc5C4)c3c2C)CC1	–	–	28µM	–	–	–
Nc1nc(Cn2nnc(-c3ccccc3Cl)n2)nc(N2CCOCC2)n1	–	–	–	–	–	·
CC(C)CC1C(=O)N(Cc2cn(Cc3ccco3)nn2)CCS(=O)(=O)N1Cc1ccc(-c2ccc(F)nc2)cc1 (stereo not given)	·	–	·	·	·	·
COc1ccc(Cc2noc(CN(C)CC3CCN(Cc4ccccc4)CC3)n2)cc1OC	–	–	–	–	–	·
